Screening results as filed in PubChem BioAssay.
JMJD2C inh: inhibitors of human GASC-1 (JMJD2C) demethylase | GST-JMJD2C(1-420) H3K9me3 demethylation, DELFIA europium | inhibition, % at 2.35 µM | 330,000 compounds, 0.069% hits | AID 2099;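 active = more than half of a compound's replicate wells show inhibition beyond 50%, single wells judged on their own value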;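 note: signal counts dimethyl H3K9 product captured on neutravidin plate; 0% = median of DMSO wells and 100% = 0.3 times that DMSO median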
SMARCA2 act: activators of SMARCA2 function; MG213 cells, MMTV-luciferase reporter, dexamethasone, overnight; activation, % at 9.1 µM; 370,000 compounds, 1% hits; AID 652017; in the data active = activation above about 7.8%;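 note: 0% = vehicle wells and 100% = reference activator wells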
Granule exo inh: blocks lytic granule exocytosis; 360,000 compounds, 0.66% hits; inhibition, % at 10 µM; AID 651702; TALL-104 LAMP-1 surface exposure, flow cytometry; cells stimulated with thapsigargin and PMA;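 active = inhibition above about 55%, limit read from the data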
MIN6 prolif: MIN6 beta-cell proliferation induction | MIN6 cells proliferation, ATPlite luminescence, 48 h; cells starved in 0.2% serum; 100% = growth in 10% serum | proliferation, % at 10 µM | 330,000 compounds, 0.29% hits;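 active = compounds whose signal lies at least 3.5 SD above the mean of all wells on their plate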;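 note: 0% = DMSO-treated cells in low-serum medium and 100% = 10% serum control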
ALR H2O2 inh: blocks human ALR sulfhydryl oxidase activity | purified ALR, DTT oxidation, H2O2 HRP-luminol luminescence | P55789 | inhibition, % (concentration not given with the values) | 290,000 compounds, 3.8% hits;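 active = mean replicate inhibition above about 79%, with every replicate also reaching it, limit read from the data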
Target sequence (P55789 whole entry, looked up): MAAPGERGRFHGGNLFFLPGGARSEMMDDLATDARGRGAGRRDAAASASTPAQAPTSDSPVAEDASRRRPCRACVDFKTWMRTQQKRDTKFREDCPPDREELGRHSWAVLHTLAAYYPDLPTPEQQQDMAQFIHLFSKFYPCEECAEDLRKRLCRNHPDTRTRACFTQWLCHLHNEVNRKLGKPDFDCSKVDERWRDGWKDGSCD
PfM18AAP inh-1: blocks P. falciparum M18 aspartyl aminopeptidase | inhibition, % at 7.35 µM | 290,000 compounds, 1.2% hits | AID 1822 | recombinant PfM18AAP, H-Glu-NHMec fluorogenic cleavage;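 active = inhibition above the campaign mean inhibition over all tested compounds plus 3 SD, cut at about 28% in these data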;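 note: 0% = plate median of test compound wells and 100% = 2 mM ZnCl2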
PfM18AAP inh-2: confirmation of Plasmodium falciparum M18 aspartyl aminopeptidase inhibitors; shares compounds with PfM18AAP inh-1; recombinant PfM18AAP, H-Glu-NHMec fluorogenic cleavage; inhibition, % at 7.35 µM; 2,400 compounds, 28% hits;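 active = mean inhibition over replicate wells above the hit cutoff set for the earlier primary screen, cut at about 29% in these data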;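 note: 0% = median of test compound wells and 100% = 2 mM ZnCl2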
CTSL1 confirm: counter-screen for PFM18AAP inhibitors: confirmation of human cathepsin L inhibitors; AID 2178; inhibition, % at 5.96 µM; 2,400 tested, under 10 active; shares compounds with PfM18AAP inh-1; purified cathepsin L1, Z-Leu-Arg-MCA fluorescence;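 active = average inhibition across replicates above the hit cutoff set in the earlier primary screen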;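 note: 0% = median of test compound wells and 100% = Z-Phe-Ala-diazomethylketone 1 µM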
Target sequence (P07711 whole entry, looked up): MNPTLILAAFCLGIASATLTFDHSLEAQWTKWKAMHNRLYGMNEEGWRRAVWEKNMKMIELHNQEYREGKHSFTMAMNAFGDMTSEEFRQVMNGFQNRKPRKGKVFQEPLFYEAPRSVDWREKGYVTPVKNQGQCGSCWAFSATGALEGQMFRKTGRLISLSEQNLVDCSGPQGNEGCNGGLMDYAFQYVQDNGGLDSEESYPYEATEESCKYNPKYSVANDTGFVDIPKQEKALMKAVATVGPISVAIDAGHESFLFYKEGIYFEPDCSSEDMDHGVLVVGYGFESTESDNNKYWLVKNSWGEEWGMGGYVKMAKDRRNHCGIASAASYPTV
* hit, by the source's call; . = no result shown. An excerpt weighted towards active compounds, which were near 5.4% of everything screened.

SMILES | JMJD2C inh | SMARCA2 act | Granule exo inh | MIN6 prolif | ALR H2O2 inh | PfM18AAP inh-1 | PfM18AAP inh-2 | CTSL1 confirm
CCN(CC)CCn1c2c(c(SCC(=O)Nc3nc4ccc(C)cc4s3)nc1=O)CCC2 | 3 | -3 | 39 | -7 | 21 | . | . | .
Cc1ccc(NC(=O)CSc2nc(=O)n(CCN3CCOCC3)c3c2CCCC3)cc1 | -1 | -2 | 1 | 3 | -23 | . | . | .
COc1cc(/C=C2/C(=O)N(c3ccc(C(=O)O)cc3)N=C2C)cc(OC)c1O | 1 | 0 | -7 | 2 | 93* | 50* | 29* | -2
O=S(=O)(NNc1cccc(Cl)n1)c1ccc(Cl)cc1 | 5 | -1 | 4 | -6 | . | 72* | 49* | -1
CCOC(=O)c1cc(NC(=O)c2cccs2)ccc1N1CCOCC1 | -7 | -1 | -4 | -2 | 2 | 3 | . | .
COc1cc2nc(Cl)nc(N3CCOCC3)c2cc1OC | 4 | -1 | -1 | 1 | -14 | 4 | . | .
Cc1nnc(SCC(=O)NNC(=O)CC#N)[nH]c1=O | 9 | -5 | -2 | -3 | -5 | 43* | 28 | 4
CSc1nc(-c2ccccc2)nc2c1COC(C)(C)C2 | -4 | 1 | 0 | 0 | -1 | 0 | . | .
NC(=O)C1CCN(C(=O)COc2ccc(Nc3ccccc3)cc2)CC1 | 0 | -5 | 0 | -2 | 99* | 34* | -28 | 0
CC(COc1ccc(S(C)(=O)=O)cc1)CN1CCC(C(O)(c2ccccc2)c2ccccc2)CC1 (configuration not stated) | . | -1 | . | . | . | . | . | .
Cc1cc(C)cc(OCc2ccc(C(=O)O)o2)c1 | -1 | -1 | -4 | -4 | 18 | 0 | . | .
COc1cccc(OCC(=O)Nc2cc(NC(=O)COc3cccc(OC)c3)cc(C(=O)O)c2)c1 | -24 | -1 | -1 | -3 | 99* | -5 | . | .
Cc1cc(OC[C@@H](O)CN2CCC(C(O)(c3ccccc3)c3ccccc3)CC2)ccc1Br | . | -7 | . | . | . | . | . | .
Fc1cccc(NC(=S)NNc2ccccc2)c1 | 16 | 1 | 18 | -6 | -4 | 38* | -14 | -6
Cc1cccc(C(=O)NC(=S)NNC(=O)c2cccs2)c1 | -6 | 1 | 2 | 0 | 99* | 33* | -28 | 2
C=CCN1C(=O)[C@@H](CC(=O)N2CCN(C(=O)c3ccco3)CC2)[C@]2(C(=O)OCC)CCCCC/C=C/12 | . | -1 | . | . | . | . | . | .
O=C1C=C(NNC(=O)c2cccnc2)CC(c2ccco2)C1 (configuration not stated) | -24 | 1 | -1 | -1 | . | 35* | -29 | 9
CN1CCN(C(=O)c2sc(=S)n(-c3ccccc3)c2N)CC1 | -1 | 0 | 0 | -2 | 28 | 49* | 17 | 6
COC(=O)C1=C(C)N(Cc2cccc(C(F)(F)F)c2)C(=NCc2ccc(OC)cc2)NC1c1ccccc1C(F)(F)F (configuration not stated) | . | -4 | . | . | . | . | . | .
COC(=O)c1ccc2nc(-c3ccco3)c(Cc3ccccc3OC)n2c1 | . | -2 | . | . | . | . | . | .
COc1cc(/C=N/Nc2nncn2N)ccc1OCc1c(C)no[n+]1[O-] | 12 | -2 | 0 | -3 | -31 | 51* | -6 | 5
COC(=O)[C@]12C[C@H](CC(=O)NCc3cccc(C(F)(F)F)c3)C(=O)N(CCc3ccc(OC)c(OC)c3)C1=C[C@H](C1CCCC1)O[C@@H]2C | . | -3 | . | . | . | . | . | .
CN1/C(=C/C(=O)C2CCC2)Sc2ccccc21 | 10 | 2 | 0 | -4 | 4 | 5 | . | .
Nn1cnnc1N/N=C/c1ccc(Cl)cc1Cl | -3 | -8 | 11 | -1 | -24 | 48* | -21 | 1
CC(C)CN1C(=O)C[C@]2(C(=O)N(C)c3ccc(NS(=O)(=O)c4ccc(F)cc4)cc32)C1c1ccccc1 (some centres not stated) | . | -3 | . | . | . | . | . | .
SMILES | JMJD2C inh | SMARCA2 act | Granule exo inh | MIN6 prolif | ALR H2O2 inh | PfM18AAP inh-1 | PfM18AAP inh-2 | CTSL1 confirm
C=CCN=c1scc(-c2ccco2)n1/N=C/c1ccc(O)c(O)c1O | 9 | 2 | 4 | -3 | 99* | 45* | 4 | -1
CCN(CC)C(=O)c1c(C)[nH]c(=S)c(C#N)c1-c1ccco1 | 7 | 0 | -2 | -1 | -9 | 56* | 21 | 1
COC(=O)c1cc(=O)nc(NN=C(C)C)s1 | . | 1 | . | . | . | . | . | .
C[C@H](O)[C@@H]1CN2CCc3ccc(-c4ccc5c(c4)OCO5)cc3[C@@H]2C[C@@H]1N(C)CC1CCCCC1 | . | 0 | . | . | . | . | . | .
C#CCNC(=O)C[C@H]1C[C@@]2(C(=O)OC)C(=C[C@H](C3CCCC3)O[C@@H]2C)N(CCCCCCCC)C1=O | . | -8 | . | . | . | . | . | .
CC1C/C(=N/N2C(=O)CSC2=S)CC(C)(C)C1 (configuration not stated) | -6 | 0 | 0 | 3 | 5 | 38* | -20 | -3
Clc1cccc(Cc2c(-c3ccco3)nc3ccc(Br)cn23)c1 | . | -6 | 51 | . | . | . | . | .
COc1cc(Cl)c(C)cc1NC(=S)NN | -10 | -2 | 0 | -3 | 3 | 32* | 21 | -6
O=C(Nc1nc2ncccn2c1-c1ccc(F)c(F)c1)c1ccccc1 | . | -2 | . | . | . | . | . | .
Cc1ccccc1NC(=O)CN1CCC(C(=O)c2ccc3c(c2)OCCO3)CC1 | 0 | -4 | 17 | 0 | 1 | -2 | . | .
CN(C)c1ccc(C(=O)NNC(=O)Nc2ccccc2)cc1 | -11 | 0 | -1 | -1 | 20 | 55* | 31* | -10
COC(=O)[C@]1(CNC(=O)C(F)(F)F)CC(=O)N(C)[C@@H]1c1ccccc1 | . | -1 | . | . | . | . | . | .
COc1ccc(Br)cc1CNc1ccc(O)cc1 | . | -5 | 3 | 0 | 98* | 42* | -24 | -3
COC(=O)C1=C(C(=O)c2ccc(C)cc2)C(c2ccc(OC)c(OC)c2)n2nnnc2N1 (configuration not stated) | -7 | -1 | 4 | -1 | 1 | 47* | -32 | 2
C/C(=N\NC(=O)c1ccccn1)c1ccc(Cl)cc1 | -13 | 5 | -10 | -3 | -5 | 4 | . | .
Oc1c(/C=N/c2ncn[nH]2)ccc2ccccc12 | -5 | -1 | 4 | -2 | . | 64* | 52* | -4
CCOC(=O)C1=C[C@@H](C(C)(C)C)N(S(=O)(=O)c2ccc(C)cc2)[C@H]1c1ccc(C)cc1 | . | -4 | 1 | . | . | . | . | .
